According to PubChem BioAssay (NCATS):
Inconclusive results are not listed. Where a call stands in place of a potency, no number is given. Active and inactive are the calls of the source. Calls come from the whole dose curve; as a rule, active = well fitted cell-killing curve with a large enough effect; inconclusive = small, poorly fitted or top-dose-only effect, or effect the other way; inactive = flat fitted curve, though single readings scatter.

Experiment: MultiTox-Fluor Cytotoxicity Assay - LYMP1-002 - Live Cells (AID 955)
Details: LYMP1-002 lymphoblastoid live-cell protease fluorescence viability; series mostly up to 46.1 µM
Description: NIH Chemical Genomics Center [NCGC]
NIH Molecular Libraries Screening Centers Network [MLSCN]
National Institutes of Environmental Health Sciences [NIEHS]
National Toxicology Program [NTP]
We have developed a 1536-well cell-based assay for quantitative high throughput screening (qHTS) against a number of cell lines to determine in vitro cytotoxicity of small molecules. This particular assay uses a human lymphoblastoid cell line (LYMP1-002) purchased from Coriell Institute.
NCGC Assay Protocol Summary:
The MultiTox-Fluor Cytotoxicity Assay (Promega) is a homogeneous method to simultaneously measure the relative number of live and dead cells in culture by detecting changes in cell membrane integrity. There are two fluorogenic peptide substrates in the assay reagent. Viable cells are determined when the cell-permeant substrate (GF-AFC) enters the cell and is cleaved by protease from live cells resulting in liberated fluorophore. This live-cell protease activity restricted to viable cells is proportional to cell number. The dead cells are determined by using fluorogenic cell-impermeant peptide substrate (bis-AAF-R110) which cleaved by dead cell proteases leaking from damaged cell membrane.
Using the MultiTox-Fluor Cytotoxicity Assay, the relative number of live cells was measured in the lymphoblastoid cell line with complete culture medium following compound treatment for 16 hours. The assay was performed in opaque black Kalypsys 1536-well plates. In the screen, tetraoctylammonium bromide was used as positive control. Library compounds were measured for their ability to cause acute toxicity in the cell line, as reflected by a decrease in live cell protease activity, in a concentration-dependent manner. […] AC50 values were determined from concentration-response data modeled with the standard Hill equation.
qHTS protocol for MultiTox-Fluor Cytotoxicity assay
[Step] [Parameter] [Value] [Description]
1. Reagent; 5 uL; 2500 lymphoblastoid cells/well
2. Time; 5 hr; 37 C incubation
4. Controls; 23 nL; Tetraoctylammonium bromide 6.4pM to 92 uM
5. Time; 16 hr; 37 C incubation
6. Reagent; 5 uL; MuliTox-Fluor Assay reagent
7. Time; 60 min; Room Temperature
8. Detection; live-cell fluorescence (Ex/Em=405/510); EnVision plate reader
Keywords: cell viability, cytotoxicity, lymphoblastoid cell line, fluorescence, NTPHTS, NTPHTS_NCGC, NIEHS, EPA, DSSTox, MLSMR, MLSCN, NIH Roadmap, qHTS, NCGC
Potency is the fitted concentration of half-maximal effect.

SMILES | Potency
CN(C)c1ccc(C2(c3ccc(N(C)C)cc3)OC(=O)c3cc(N(C)C)ccc32)cc1 | inactive
O=[N+]([O-])c1cc([N+](=O)[O-])c2ccc(S(=O)(=O)O)cc2c1O | inactive
O=Cc1ccc(Cl)c(Cl)c1 | inactive
Cc1cccc(O)c1C | inactive
C=CC(=O)OCCOCCOC(=O)C=C | 15.8 µM (active)
C=C(C)c1ccccc1 | inactive
O=C(/C=C/c1ccc(O)c(O)c1)OC1C[C@](O)(C(=O)O)C[C@@H](O)[C@H]1O (some centres undefined) | inactive
CCCCCCCC[N+](CCCCCCCC)(CCCCCCCC)CCCCCCCC | 3.98 µM (active)
CCC(C)Nc1ccc(NC(C)CC)cc1 (centres undefined) | 10 µM (active)
CO[C@H]1/C=C/O[C@@]2(C)Oc3c(C)c(O)c4c(O)c(c5c(c4c3C2=O)NC2(CCN(CC(C)C)CC2)N=5)=NC(=O)/C(C)=C\C=C\[C@H](C)[C@H](O)[C@@H](C)[C@@H](O)[C@@H](C)[C@H](OC(C)=O)[C@@H]1C | inactive
O=C=Nc1ccc(Cc2ccc(N=C=O)cc2)cc1 | inactive
c1ccc2c(c1)-c1cccc3c1c-2cc1ccccc13 | inactive
Cc1cc(Nc2ccc(O)cc2)ccc1N | inactive
O=C1OC2(c3cc(Br)c(O)c(Br)c3Oc3c2cc(Br)c(O)c3Br)c2c(Cl)c(Cl)c(Cl)c(Cl)c21 | inactive
CCCCCC/C(C=O)=C\c1ccccc1 | inactive
C/C=C1\C(=O)C[C@H]2[C@@H]3CCC4=CC(=O)CC[C@]4(C)[C@H]3CC[C@]12C | inactive
CC(=O)Nc1ccc(C(=O)CCl)cc1 | 12.6 µM (active)
c1ccc2c(c1)ccc1cc3c(ccc4ccccc43)cc12 | inactive
O=C(OCC(COC(=O)c1ccccc1)(COC(=O)c1ccccc1)COC(=O)c1ccccc1)c1ccccc1 | inactive
Cc1ccc(S(=O)(=O)Oc2ccc(N=Nc3ccc(-c4ccc(N=Nc5c(O)ccc6cc(S(=O)(=O)O)cc(S(=O)(=O)O)c56)c(C)c4)cc3C)cc2)cc1 | inactive
Cc1cc(O)c(C(C)(C)C)cc1Sc1cc(C(C)(C)C)c(O)cc1C | 25.1 µM (active)
CN1[C@H]2CC(OC(=O)[C@H](CO)c3ccccc3)C[C@H]1[C@H]1O[C@H]12 (some centres undefined) | inactive
ClC1=C(Cl)C(Cl)(Cl)C(Cl)=C1Cl | inactive
CNc1ccc(O)cc1 | 12.6 µM (active)
